Rows were chosen to be rich in hits. Some 12% of all compounds tested hit in one or more screens of this group.
RORgamma inh = qHTS for inhibitors of ROR gamma transcriptional activity. hit rate 5.4% among 310,000. Drosophila S2 Gal4-RORgamma UAS-luciferase reporter, 20 h. Potency, µM (series often up to 53.6 µM), hits mostly inhibitors. Nuclear receptor ROR-gamma (Mus musculus), P51450; further: nearly all actives have a fitted effect of over 60% in size
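Read-out: Photinus luciferase luminescence; inhibitors lower reporter signal. Insect Schneider cells with Gal4-ROR gamma fusion under metallothionein promoter, UAS reporter; 700 uM final copper sulfate induction, 20 hr, ambient temperature.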
ALDH1A1 block = qHTS Assay for Inhibitors of Aldehyde Dehydrogenase 1 (ALDH1A1); Aldehyde dehydrogenase 1A1 (Homo sapiens), P00352; Purified ALDH1A1, NADH fluorescence, propionaldehyde substrate; Potency, µM (doses to about 75.3 µM), most hits filed as inhibitors; hit rate 7.3% among 220,000; active means well fitted inhibition curve with a large enough effect, not every such curve was filed as active; inconclusive means small, poorly fitted or top-dose-only effect, or another doubt; inactive means no such curve, though single readings can be large or run the other way
VP16 counter = VP16 counterscreen qHTS for inhibitors of ROR gamma transcriptional activity; Drosophila S2 Gal4-VP16 UAS-luciferase, luminescence, 20 h; Potency, µM (top dose mostly 53.6 µM), most hits filed as inhibitors; hit rate 3.5% among 310,000; AID 2546, 2010;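 further: Gal4-VP16 expression switched on by copper sulfate through the metallothionein promoter; nearly all actives have a fitted effect of over 50% in size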
PLK1 PBD block = qHTS for Inhibitors of PLK1-PDB (polo-like kinase 1 - polo-box domain): Primary Screen. Plk1 PBD binding of FITC phosphopeptide, fluorescence polarization. AID 720504, 2013. Potency, µM, hits mostly inhibitors. hit rate 2.8% among 360,000; further: series mostly up to about 57 µM; nearly all actives have a fitted effect of over 65% in size
Sfp inh = qHTS Assay for Inhibitors of Bacillus subtilis Sfp phosphopantetheinyl transferase (PPTase); 4'-phosphopantetheinyl transferase ffp (Bacillus subtilis), Q9F4F7; Biochemical Sfp PPTase activity, qHTS; Potency, µM, usual class: inhibitors; hit rate 3.5% among 310,000; AID 1490, 2009;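 further: the enzyme is Sfp with the accession as filed and its product quenches rhodamine fluorescence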
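Fluorescence-quenching assay: 15 nM Sfp-PPTase preincubated 15 min at room temperature with compound, then 5 uM rhodamine-CoA and 12.5 uM BHQ-2-labelled YbbR peptide added. Fluorescence (ex 525/em 598 nm) read at start and after 30 min; difference gives rate.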
Each line names hits and unclear results; the compound was inactive in the other large screens. Unless noted, the call rests on the fitted dose curve; in most records, active means well fitted curve in the direction sought with a large enough effect; inconclusive means small, poorly fitted or top-dose-only effect, or another doubt; inactive means no such curve, though single readings can be large; an effect the other way counts as inactive or inconclusive.

Cc1nc(-c2ccc(S(=O)(=O)N3CCN(c4cccc(C)c4C)CC3)cc2)co1	PLK1 PBD block 23.8µM (no result: ALDH1A1 block)
CCCNC(=O)Cc1c(C)oc2ccccc12	none (no result: ALDH1A1 block)
CC/C(=N/O)c1cnnc(SC)n1	none
CCOc1cc(/C=N/Nc2nc(Nc3ccccc3)nc(N3CCCCC3)n2)ccc1OCC(=O)O	RORgamma inh 4.47µM, VP16 counter inconclusive
CCCCCCCN[C@H]1CCC[C@@H]1CCCCCCC(=O)O	none (no result: PLK1 PBD block)
Cc1noc(C)c1CSc1nc2ccccc2nc1NS(=O)(=O)c1ccc(Cl)cc1	RORgamma inh inconclusive, ALDH1A1 block inconclusive, PLK1 PBD block 5.97µM
Cc1ccc(/C=C2\C(=N)N3N=C(CC(=O)N4CCOCC4)SC3=NC2=O)o1	PLK1 PBD block 27µM (no result: ALDH1A1 block)
NC(=O)c1ccc(Oc2cccc3cccnc23)c([N+](=O)[O-])c1	none
COc1cccc(NC(=O)N(C)C[C@@H]2OCc3cnnn3CCCC(=O)N([C@H](C)CO)C[C@@H]2C)c1	none (no result: RORgamma inh, ALDH1A1 block, VP16 counter, Sfp inh)
O=C(Cc1ccccc1)NC1CCN(Cc2ccccc2)CC1	none
CCc1nc(C)ccc1OC(=O)C12CC3CC(CC(C3)C1)C2	ALDH1A1 block 18µM
Cc1ccc([N+](=O)[O-])cc1NC(=S)NC(=O)c1ccco1	none
Cc1ccc(S(=O)(=O)N2[C@H](c3cccc(Cl)c3)CC(=O)[C@@H]3CN(S(=O)(=O)c4ccccc4C)[C@H](c4ccc(Cl)cc4)C[C@@H]32)cc1	none (no result: RORgamma inh, ALDH1A1 block, VP16 counter, Sfp inh)
O=S(=O)(Nc1nc2ccccc2nc1NCc1ccco1)c1ccc(Cl)cc1	ALDH1A1 block inconclusive, VP16 counter 11.2µM, PLK1 PBD block inconclusive
CCOc1ccc(/C=C2/SC(=S)N(C(C(=O)O)c3ccccc3)C2=O)cc1OCC (stereo not drawn)	ALDH1A1 block inconclusive, PLK1 PBD block inconclusive, Sfp inh 56µM
CCSc1nnc(NC(=O)C(CC)(C(F)(F)F)C(F)(F)F)s1	RORgamma inh 10µM, VP16 counter 16µM
C[C@@H](NC(=O)c1nc[nH]c1C(=O)NCC(=O)OCc1ccccc1)c1ccccc1	RORgamma inh 8.91µM, VP16 counter inconclusive (no result: ALDH1A1 block)
COC(=O)c1ccc(C(NC(=O)c2ccco2)[C@]2(C)C[C@H]2C2CCCCC2)cc1 (stereo partly drawn)	ALDH1A1 block 3.5µM (no result: PLK1 PBD block)
CCOc1ccc2cc(C#N)c(SCC(=O)N3CCOCC3)nc2c1	ALDH1A1 block 3.5µM
Cc1ccccc1-c1nnc(-c2ccccc2C)o1	RORgamma inh inconclusive
COC(=O)C/C=C\[C@@H](C)[C@@H](/C=N\OCC[C@H]1C=C[C@H](OC(C)=O)[C@@H](COC(C)=O)O1)NS(=O)(=O)c1ccc(C)cc1	none (no result: PLK1 PBD block)
CC(C)C(=O)Nc1ncc(C(F)(F)F)cc1Cl	none
CC1=C(C(=O)O)N2C(=O)[C@@H](NC(=O)C(N)C3=CCC=CC3)[C@H]2SC1 (stereo partly drawn)	none (no result: RORgamma inh, VP16 counter, PLK1 PBD block, Sfp inh)
COc1ccc(C2CC(O)(c3ccccc3)Oc3c(C)ccc(C(C)C)c32)cc1 (stereo not drawn)	VP16 counter inconclusive (no result: ALDH1A1 block, PLK1 PBD block)
CC(Cl)C(=O)Nc1ncc(C(F)(F)F)cc1Cl (stereo not drawn)	ALDH1A1 block 7.1µM
Oc1ccccc1N=Nc1nc(-c2ccccc2)c(-c2ccccc2)[nH]1	RORgamma inh 3.98µM, VP16 counter 3.98µM
COC(=O)[C@@H](O)CC[C@@H](C)Cc1c(OC)c(OC)c(C)c(OC)c1OC	none (no result: PLK1 PBD block)
COc1ncc2nc(-c3ccc(F)cc3)c(=O)n(Cc3cccs3)c2n1	ALDH1A1 block inconclusive (no result: PLK1 PBD block)
CCN(CC)S(=O)(=O)c1cccc(C(=O)NC(C(=O)Nc2nnc(C3CC3)s2)C(C)C)c1 (stereo not drawn)	ALDH1A1 block inconclusive, PLK1 PBD block 27µM
O=C(c1cc2ccccc2[nH]1)N(Cc1cccnc1)CC1CCCN(C2CCCCC2)C1 (stereo not drawn)	none (no result: ALDH1A1 block)
CC(O)(c1ccccc1)c1nc(/C=C/c2ccccc2)cs1 (stereo not drawn)	none (no result: RORgamma inh, ALDH1A1 block, VP16 counter, Sfp inh)
COc1c(C(=O)NCCSC(C)(C)C)ccc2ccccc12	RORgamma inh 2.2µM
Cc1ccc(NC(=S)NC(C)CCc2ccccc2)cc1C (stereo not drawn)	RORgamma inh 4µM, VP16 counter 6.3µM
CCc1ccccc1NC(=O)c1cc(S(=O)(=O)N2CCc3ccccc32)cn1C	none (no result: ALDH1A1 block)
COc1ccc(C2c3sc(=O)[nH]c3SC3C4CCC(C4)C23)cc1 (stereo not drawn)	ALDH1A1 block 22.4µM
CO[C@@H]1COC(=O)[C@H](COCc2ccccc2)NC(=O)C/C=C\[C@@H](C)[C@H](OC)COC(=O)[C@H](COCc2ccccc2)NC(=O)C/C=C\[C@H]1C	none (no result: PLK1 PBD block)
